Measurements: PubChem BioAssay AID1117319 (Southern Research Institute, 2015)
In all, about 260,000 compounds went through this assay and about 1,500 (0.58%) were called active. Roughly 5% stayed inconclusive and do not appear here.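 How the source made its calls: active means inhibition above a set limit at one or more doses, reproduced on every date tested; inconclusive means results disagree between test dates, or hit never tested in dose response; inactive means the rest.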 A selection follows. Potency and affinity values are given separately.

Molecular target: Virion infectivity factor (Human immunodeficiency virus type 1 group M subtype B (isolate BH10)) + Virion infectivity factor (Human immunodeficiency virus type 1 group M subtype B (isolate BRU/LAI)) + Virion infectivity factor (Human immunodeficiency virus type 1 group M subtype B (isolate PCV12)) + Virion infectivity factor (Human immunodeficiency virus type 1 group M subtype B (isolate HXB2)) + DNA dC->dU-editing enzyme APOBEC-3G (Homo sapiens) (UniProt P69720+P69721+P69722+P69723+Q9HC16)
Test: HIV-1 Vif–A3G interaction blockers – biochemical, TR-FRET, GST-Vif 1-94, biotin-A3G peptide, dose response retest, primary screen (AID 1117319);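 further: Vif residues 1-94 fused to GST binding biotinylated APOBEC3G peptide 110-148; 0% = full assay without inhibitor and 100% = GST in place of GST-Vif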
Conditions: TR-FRET GST-Vif / biotin-A3G peptide binding; stronger effect = higher value

inhibition, inactive:
COc1cc(/C=C2\CC/C(=C\c3cc(OC)c(OC)c(OC)c3)C2=O)cc(OC)c1OC 2.04%, COc1ccc(/C=C2\CC/C(=C\c3ccc(OC)c(OC)c3)C2=O)cc1OC -3.91%, COc1cc(/C=C2\CCC/C(=C\c3ccc(O)c(OC)c3)C2=O)ccc1O 3.35%, COc1cc(/C=C2/CC/C(=C/c3ccc(O)c(OC)c3)C2=O)ccc1O 32.3%, Cc1cc(C)cc(OCc2ccc(C(=O)O)o2)c1 9.08%, FC(F)(F)c1ccc(N=Cc2sc(N3CCOCC3)nc2-c2ccccc2)cc1 12.3%, COc1ccc(NC(=O)CN(C)C(=O)c2sc3ccccc3c2Cl)cc1 1.23%, CS(=O)(=O)N(Cc1ccccc1)c1ccc(C(=O)NCc2ccccc2)cc1 25%, C/C(=N\Nc1ccc(S(N)(=O)=O)cc1[N+](=O)[O-])c1ccco1 -3.09%, O=C1OC(c2ccc(Cl)cc2)=C/C1=C/c1cccnc1 1.36%, COC(=O)C1=C(C)NC(C)=C(C(=O)OC)C1c1ccc(NC(C)=O)cc1 -1.45%, Cc1ccc(NC(=O)c2ccc(Cl)nc2)cc1 16.1%, O=C(Nc1ccc(Cl)c(Cl)c1)c1ccc(Cl)c(Cl)c1 22.2%, Cc1ccnc(NC(=O)c2cccc(S(=O)(=O)NCc3ccccc3)c2)c1 -2.28%, COc1cccc(-n2nnc3c(=O)n(Cc4ccc(Br)cc4)cnc32)c1 -0.95%, O=C(OCC(=O)c1cccs1)c1ccc(NC(=O)c2ccco2)cc1 13.8%, CCCC[N+](C)(C)CCC(=O)NC(C)(C)CS(=O)(=O)[O-] 17.8%, CC1(NC(=O)CC[N+](C)(C)CCO)CS(=O)(=O)CC1S(=O)(=O)[O-] (stereo not given) 11.7%, CC(=O)Nc1ccc(/C(C)=N/NS(=O)(=O)c2ccccc2)cc1 -13.2%, Cc1ccc(CN2CCSc3ccc(C(=O)NCc4ccco4)cc32)cc1 -7.52%, CN1C(=O)C(=C2CCCCCC2)SC1=S 4.5%, O=C1NC(=S)SC1=C1CCCCCC1 16.7%, O=C(Cn1ncc2c(=O)oc3ccccc3c21)NCCc1ccsc1 -2.92%, COC(=O)[C@@]1(C)[C@H]2C(=O)N(Cc3ccccc3)C(=O)[C@H]2[C@H]2CN(C)C(=NC3CCCCC3)N21 -5.32%, COCCn1c(SCC(=O)Nc2sccc2C(N)=O)nnc1-c1ccncc1 -0.42%, O=C(O)c1cnn2c(C(F)(F)F)cc(-c3ccco3)nc12 23%, CCOC(=O)c1cnn2c(C(F)(F)F)cc(-c3ccco3)nc12 17%, CC(=O)c1cn(N(C)c2ncc(C(F)(F)F)cc2Cl)c(=O)[nH]c1=O -1.96%, CCOc1ccccc1C(=O)NCC(=O)NNC(=O)c1cccc(S(=O)(=O)Nc2ccc(OC)cc2)c1 -2.98%, O=C(Nc1ccccc1)N1CCCC2CCCCC21 (stereo not given) 7.94%, CC(C)C(=O)Nc1cccc(C(=O)N2CCCCC2C)c1 (stereo not given) 12.2%, CCC(C)N1CCN(S(=O)(=O)c2ccc(NC(C)=O)cc2)CC1 (stereo not given) -5.24%, Cn1c(=O)c2c(nc(CN3CCN(C(=O)c4ccco4)CC3)n2Cc2ccc(Cl)cc2)n(C)c1=O -6.63%, COc1ccc(OCC(=O)N2CCN(S(=O)(=O)c3ccc(Cl)cc3)CC2)cc1 0.42%, O=C(COc1ccccc1)N1CCN(S(=O)(=O)c2ccc(Cl)cc2)CC1 11.7%, Cn1c(N)c(C(=O)COC(=O)Cc2ccc(Cl)cc2)c(=O)n(C)c1=O 0.17%, CCS(=O)(=O)c1ccc2c(c1)N(S(C)(=O)=O)CC(C(=O)NN)O2 (stereo not given) -7.03%, Cc1ccc2nc(SCC(=O)N3CCN(c4ccccc4)CC3)[nH]c2c1 -0.39%, O=C(CCN1C(=O)c2cccc([N+](=O)[O-])c2C1=O)Nc1nccs1 -4.6%, O=[N+]([O-])c1ccc(N2CCN(c3ccccc3O)CC2)c(Cl)c1 -0.29%, NC(=O)C1CCN(c2ccc([N+](=O)[O-])cc2Cl)CC1 12.1%, N#Cc1csc(CCNC(=O)c2ccccc2)n1 -7.18%, CSc1ccc(-c2ccco2)nn1 11.8%, Clc1ccccc1CSc1ncccn1 -2.52%, Nc1cc(N)nc(SCc2ccccc2Cl)n1 0.21%, CSc1nnc(-c2ccco2)n1-c1ccccc1 5.76%, Nn1c(SCc2ccccc2)nnc1-c1ccco1 2.72%, c1ccc(CSc2n[nH]c(-c3ccco3)n2)cc1 28.1%, CCC(C)[C@H]1CNC(=S)N1CCC12CC3CC(CC(C3)C1)C2 (stereo not given in full) 28.7%, Cc1ccc(N(CC(=O)NCc2ccc3c(c2)OCO3)S(=O)(=O)c2c(C)noc2C)cc1 1.33%, CCc1ccc(-c2nc(CS(=O)CC(=O)NCCN3CCCCCC3)c(C)o2)cc1 (stereo not given) -8.11%, CC1CN(C(c2cccs2)c2sc3ncnn3c2O)CC(C)O1 (stereo not given) -3.12%, O=S(=O)(/N=C(/Nc1cccc2ccccc12)c1ccccc1)c1ccc(Br)cc1 3.03%, CCOC(=O)N1CCC(N2CCN(S(=O)(=O)c3ccc(C)cc3)CC2)CC1 3.57%, CCCCC(=O)Nc1ccc(Br)cn1 -2.24%, CCCCCCC(=O)Nc1ccc(Br)cn1 22.8%, C/C(=N/NC(=O)c1ccccc1)c1ccc(NC(=O)C(F)(F)F)cc1 1.31%, Cc1ccc(OCC(O)CNCc2ccc(F)cc2)cc1 (stereo not given) 4.08%, O=C(Nc1ccc(CN2CCCCC2)cc1)c1cccc(F)c1 -2.63%, COc1ccc(C(=O)CSc2nc3ccccc3n2CC(=O)c2ccccc2)cc1 2.41%, O=C(CSc1nc2ccccc2n1CCc1ccccc1)NC1CC1 16.5%, CCC(C)[C@H](NC(=O)Nc1ccccc1F)C(=O)OC (stereo not given in full) 85.4%, CC(=O)Nc1ccc(NC(=O)[C@@H](NC(=O)c2ccccc2F)C(C)C)cc1 2.31%, COc1ccc(NC(=O)Nc2cccs2)cn1 9.16%, Cc1cc(F)ccc1S(=O)(=O)Nc1ccccc1C(=O)Nc1ncn[nH]1 -4.68%, Cc1cc(F)ccc1S(=O)(=O)Nc1ccccc1C(=O)Nc1ccccc1-c1nc2ccccc2[nH]1 16.7%, COc1ccccc1NC(=O)C(C)OC(=O)CN1C(=O)C2CC=CCC2C1=O (stereo not given) -6.25%, COc1ccc(CCN2CC(C(=O)N(C)CCn3nc(C)cc3C)CCC2=O)cc1 (stereo not given) 6.02%, Cc1cc(C)n(Cc2ccc(C(=O)O)cc2)n1 -1.33%, CCc1ccc(C(=O)O)cc1 0.16%, Cc1cc(C(=O)O)ccc1-n1c(C)cc(C=C2C(=O)c3ccccc3C2=O)c1C -10.7%, Cc1ccc(C)n1-c1ccc(C(=O)NN)cc1 -3.66%, Cc1ccc(C)n1-c1cccc(C(=O)Nc2ccccc2)c1 18.2%, Cc1ccc(-c2ccccc2)n1-c1ccc(C(=O)O)cc1 -4.6%, Cc1cc(N)ccc1-n1c(C)ccc1C 15.6%, Cc1ccc(-c2ccccc2)n1-c1cccc(C(=O)O)c1 0.87%, Cc1cc(C)cc(NC(=O)CCNS(=O)(=O)c2ccc3c(c2)oc(=O)n3C)c1 17.7%, CC1CC(C)(C)NC(=S)N1CCCC(=O)Nc1ccc(Br)cc1 (stereo not given) -9.53%, O=C(NC1CCCCC1)C12CC3CC(CC(Cl)(C3)C1)C2 9.37%, COc1ccc(O)c(CN2CC3CCC(CC3)C2)c1 4.35%, COc1ccc(N2CCN(C(=O)COC(=O)CNC(=O)c3ccccc3)CC2)cc1 3.12%, CC1(C)NC(=O)N(CC(=O)NNC(=O)c2ccccc2F)C1=O -5.82%, FC(F)(F)c1cnc(N2CCN(C(=S)NCc3ccccc3)CC2)c(Cl)c1 -5.24%, COc1cc2[nH]c3c(=O)n(N)c(=O)[nH]c3c2cc1OC -6%, O=[N+]([O-])c1ccccc1S(=O)(=O)Nc1ncccn1 5.53%, O=[N+]([O-])c1ccccc1S(=O)(=O)NC1CCCCCCC1 8.73%, CCN(C(=O)COC(=O)c1oc2ccc(OC)cc2c1C)C1CCCCC1 -5.77%, CC1CCCN(C(=O)NC(=O)c2ccc(Cl)cc2)C1 (stereo not given) -0.86%, Cc1ccc(NC(=O)CCNS(=O)(=O)c2cc(Br)cnc2N)cc1Cl 5.11%, Cc1cc(C)cc(NC(=O)CCNS(=O)(=O)c2cc(Br)cnc2N)c1 -18.9%, O=C(COC(=O)CCCSc1nc2ccccc2[nH]1)Nc1cccc(F)c1 -3.43%, COC(=O)c1ccc(Cn2nnc3ccccc32)cc1 26.1%, Cc1ccc(S(=O)(=O)N2C(=O)CCC2C(N)=O)cc1 (stereo not given) -11.2%, O=C(C1CCCO1)N1CCN(C(=S)NC2CC2)CC1 (stereo not given) -5.45%, O=C(C1CCCO1)N1CCC(O)(c2ccccc2)CC1 (stereo not given) -9.62%, Cc1c(C)c(C)c(CN2CCSCC2)c(C)c1C 21.2%, CC(C)CN(C(=O)CN1CCN(c2ccc([N+](=O)[O-])cc2)CC1)c1c(N)n(CC(C)C)c(=O)[nH]c1=O 13.2%, CCN(C(=O)CN1CCN(c2ccc(OC)cc2)CC1)c1c(N)n(Cc2ccccc2)c(=O)[nH]c1=O 20.7%, CCN(C(=O)CN1CCN(c2ccccc2)CC1)c1c(N)n(Cc2ccccc2)c(=O)[nH]c1=O -6.89%, CC(=O)c1ccc(N2CCN(CC(=O)N(CC(C)C)c3c(N)n(CC(C)C)c(=O)[nH]c3=O)CC2)cc1 19.2%
